Results taken from PubChem BioAssay (NCI).
Several values for one entry are separate records, joined by “and”; a condition that tells them apart may be missing. Identical values can stand only once. The panel holds about 83,000 compounds, 20% with a hit somewhere; the sample as a whole holds those more often.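 Testing used 96-well plates and a 48-hour single-concentration exposure. Example: -40 means 40% of the starting cells died.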 Activity calls are given as the source filed them. The calls were made as follows: active = growth percent below 10; inactive = the rest.

Legend:
Test in all cases: NCI-60 one-dose screen, 48 h (100 = growth as untreated, 0 = no growth, -100 = all killed)
NCI-H23 lung = tested on: NCI-H23 lung
NCI-H226 lung = tested on: NCI-H226 lung
NCI-H322M lung = tested on: NCI-H322M lung
HOP-62 NSCLC = tested on: HOP-62 NSCLC
NCI-H460 lung = details: 10 µM unless noted
HOP-92 NSCLC = tested on: HOP-92 NSCLC
NCI-H522 lung = tested on: NCI-H522 lung
A549/ATCC NSCLC = tested on: A549/ATCC NSCLC
786-0 renal = tested on: 786-0 renal
COLO 205 colon = tested on: COLO 205 colon
DU-145 prostate = tested on: DU-145 prostate
K-562 leukemia = tested on: K-562 leukemia
MALME-3M melanoma = tested on: MALME-3M melanoma
MDA-MB-231 breast = tested on: MDA-MB-231 breast
RXF 393 renal = tested on: RXF 393 renal
SF-268 CNS = tested on: SF-268 CNS
SF-295 CNS = tested on: SF-295 CNS
SF-539 CNS = tested on: SF-539 CNS
UACC-257 melanoma = tested on: UACC-257 melanoma

Cc1ccc(NCSc2ccc(Cl)cc2)cc1
growth (NCI-H23 lung; 10 µM unless noted): 80.7% (inactive) and 93.2% (inactive) | growth (NCI-H226 lung; 10 µM unless noted): 63.5% (inactive) and 103% (inactive) | growth (NCI-H322M lung; 10 µM unless noted): 94.8% (inactive) and 94.6% (inactive) | growth (HOP-62 NSCLC; 10 µM unless noted): 112% (inactive) and 87.8% (inactive) | growth (NCI-H460 lung): 82.7% (inactive) and 93.8% (inactive) | growth (HOP-92 NSCLC; 10 µM unless noted): 63% (inactive) | growth (NCI-H522 lung; 10 µM unless noted): 29% (inactive) and 47.1% (inactive) | growth (A549/ATCC NSCLC; 10 µM unless noted): 62% (inactive) and 63.7% (inactive) | growth (786-0 renal; 10 µM unless noted): 39.1% (inactive) and 53.7% (inactive) | growth (COLO 205 colon; 10 µM unless noted): 81.6% (inactive) and 93.1% (inactive) | growth (DU-145 prostate; 10 µM unless noted): 93.2% (inactive) and 95.4% (inactive) | growth (K-562 leukemia; 10 µM unless noted): 74.1% (inactive) and 80.2% (inactive) | growth (MALME-3M melanoma; 10 µM unless noted): 115% (inactive) and 92.6% (inactive) | growth (MDA-MB-231 breast; 10 µM unless noted): 58.7% (inactive) and 59.7% (inactive) | growth (RXF 393 renal; 10 µM unless noted): 100% (inactive) and 111% (inactive) | growth (SF-268 CNS; 10 µM unless noted): 63.9% (inactive) and 57.2% (inactive) | growth (SF-295 CNS; 10 µM unless noted): 85.8% (inactive) | growth (SF-539 CNS; 10 µM unless noted): 65% (inactive) and 69.6% (inactive) | growth (UACC-257 melanoma; 10 µM unless noted): 70.7% (inactive) and 86.5% (inactive)

COc1ccc2nc(Cl)cc(C)c2c1
growth (NCI-H23 lung; 10 µM unless noted): 101% (inactive) and 107% (inactive) | growth (NCI-H226 lung; 10 µM unless noted): 96.5% (inactive) and 104% (inactive) | growth (NCI-H322M lung; 10 µM unless noted): 91.3% (inactive) and 98.1% (inactive) | growth (HOP-62 NSCLC; 10 µM unless noted): 104% (inactive) and 65% (inactive) | growth (NCI-H460 lung): 100% (inactive) and 111% (inactive) | growth (HOP-92 NSCLC; 10 µM unless noted): 104% (inactive) and -11.5% (active) | growth (NCI-H522 lung; 10 µM unless noted): 97.5% (inactive) and 112% (inactive) | growth (A549/ATCC NSCLC; 10 µM unless noted): 96.5% (inactive) and 109% (inactive) | growth (786-0 renal; 10 µM unless noted): 97.2% (inactive) and 79.2% (inactive) | growth (COLO 205 colon; 10 µM unless noted): 104% (inactive) and 131% (inactive) | growth (DU-145 prostate; 10 µM unless noted): 104% (inactive) and 101% (inactive) | growth (K-562 leukemia; 10 µM unless noted): 104% (inactive) and 89.5% (inactive) | growth (MALME-3M melanoma; 10 µM unless noted): 97.5% (inactive) and 127% (inactive) | growth (MDA-MB-231 breast; 10 µM unless noted): 99.9% (inactive) and 102% (inactive) | growth (RXF 393 renal; 10 µM unless noted): 91.6% (inactive) and 75.9% (inactive) | growth (SF-268 CNS; 10 µM unless noted): 101% (inactive) and 116% (inactive) | growth (SF-295 CNS; 10 µM unless noted): 92.8% (inactive) and 87.6% (inactive) | growth (SF-539 CNS; 10 µM unless noted): 96.5% (inactive) and 107% (inactive) | growth (UACC-257 melanoma; 10 µM unless noted): 100% (inactive) and 95.9% (inactive)

CCc1ccccc1-n1c(N)c(C#N)c(-c2ccc(OC)c(OC)c2)c(C#N)c1=O
growth (NCI-H23 lung; 10 µM): 105% (inactive) | growth (NCI-H23 lung; 100 µM): 29.3% (inactive) | growth (NCI-H226 lung; 10 µM): 109% (inactive) | growth (NCI-H226 lung; 100 µM): 8% (active) | growth (NCI-H322M lung; 10 µM): 108% (inactive) | growth (NCI-H322M lung; 100 µM): 39.5% (inactive) | growth (HOP-62 NSCLC; 10 µM): 95.2% (inactive) | growth (HOP-62 NSCLC; 100 µM): -28.6% (active) | growth (HOP-92 NSCLC; 10 µM): 126% (inactive) | growth (HOP-92 NSCLC; 100 µM): -34.6% (active) | growth (NCI-H522 lung; 10 µM): 105% (inactive) | growth (NCI-H522 lung; 100 µM): -8.58% (active) | growth (A549/ATCC NSCLC; 10 µM): 106% (inactive) | growth (A549/ATCC NSCLC; 100 µM): 79.9% (inactive) | growth (786-0 renal; 10 µM): 107% (inactive) | growth (786-0 renal; 100 µM): -9.15% (active) | growth (COLO 205 colon; 10 µM): 138% (inactive) | growth (COLO 205 colon; 100 µM): 115% (inactive) | growth (DU-145 prostate; 10 µM): 115% (inactive) | growth (DU-145 prostate; 100 µM): 37.6% (inactive) | growth (K-562 leukemia; 10 µM): 111% (inactive) | growth (K-562 leukemia; 100 µM): 124% (inactive) | growth (MALME-3M melanoma; 10 µM): 103% (inactive) | growth (MALME-3M melanoma; 100 µM): -31.2% (active) | growth (MDA-MB-231 breast; 10 µM): 105% (inactive) | growth (MDA-MB-231 breast; 100 µM): 23.3% (inactive) | growth (RXF 393 renal; 10 µM): 111% (inactive) | growth (RXF 393 renal; 100 µM): -21.6% (active) | growth (SF-268 CNS; 10 µM): 102% (inactive) | growth (SF-268 CNS; 100 µM): 0.0621% (active) | growth (SF-295 CNS; 10 µM): 101% (inactive) | growth (SF-295 CNS; 100 µM): 19.7% (inactive) | growth (SF-539 CNS; 10 µM): 118% (inactive) | growth (SF-539 CNS; 100 µM): -54.9% (active) | growth (UACC-257 melanoma; 10 µM): 128% (inactive) | growth (UACC-257 melanoma; 100 µM): 96.8% (inactive)

OCCN1CCN(CCO)CC1
growth (NCI-H23 lung; 10 µM unless noted): 95.3% (inactive) and 99.7% (inactive) and 110% (inactive) | growth (NCI-H226 lung; 10 µM unless noted): 107% (inactive) and 97.5% (inactive) | growth (NCI-H322M lung; 10 µM unless noted): 106% (inactive) and 85.9% (inactive) and 115% (inactive) | growth (HOP-62 NSCLC; 10 µM unless noted): 100% (inactive) and 79.5% (inactive) and 106% (inactive) | growth (NCI-H460 lung): 111% (inactive) and 98.6% (inactive) and 108% (inactive) | growth (HOP-92 NSCLC; 10 µM unless noted): 102% (inactive) and 85% (inactive) and 95.2% (inactive) | growth (NCI-H522 lung; 10 µM unless noted): 98.6% (inactive) and 87.9% (inactive) and 108% (inactive) | growth (A549/ATCC NSCLC; 10 µM unless noted): 89.5% (inactive) and 73% (inactive) and 115% (inactive) | growth (786-0 renal; 10 µM unless noted): 108% (inactive) and 99.5% (inactive) and 99.4% (inactive) | growth (COLO 205 colon; 10 µM unless noted): 105% (inactive) and 113% (inactive) | growth (DU-145 prostate; 10 µM unless noted): 117% (inactive) and 111% (inactive) and 123% (inactive) | growth (K-562 leukemia; 10 µM unless noted): 96.3% (inactive) and 100% (inactive) and 104% (inactive) | growth (MALME-3M melanoma; 10 µM unless noted): 105% (inactive) and 97.4% (inactive) and 107% (inactive) | growth (MDA-MB-231 breast; 10 µM unless noted): 106% (inactive) and 107% (inactive) and 114% (inactive) | growth (RXF 393 renal; 10 µM unless noted): 114% (inactive) and 95.6% (inactive) and 120% (inactive) | growth (SF-268 CNS; 10 µM unless noted): 107% (inactive) and 101% (inactive) and 105% (inactive) | growth (SF-295 CNS; 10 µM unless noted): 94.9% (inactive) and 82.6% (inactive) and 110% (inactive) | growth (SF-539 CNS; 10 µM unless noted): 105% (inactive) and 91.1% (inactive) and 106% (inactive) | growth (UACC-257 melanoma; 10 µM unless noted): 117% (inactive)
